Test results taken from PubChem BioAssay (Tox21).
Inconclusive results are not listed. A call without a number means that no potency is given here. Calls of active or inactive are those of the source. The call rests on the fitted dose curve.

Target: 5-hydroxytryptamine receptor 2A (Homo sapiens) (UniProt P28223)
Experiment: 5-hydroxytryptamine receptor 2A (HTR2A) small molecule antagonists, cell-based qHTS assay (AID 1963586); further: nearly all actives have a fitted effect of over 45% in size
Conditions: HTR2A-CHO cells, DOI-induced calcium flux, fluorescence; series mostly up to 61.5 µM
In short: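 Antagonist-mode intracellular calcium assay: DOI (4 nM) added after 5 min compound pre-incubation at room temperature to dye-loaded HTR2A-CHO cells. Fluorescence followed for 3 min, sampled every second.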

Chain of 5-hydroxytryptamine receptor 2A (Homo sapiens) (P28223 whole entry, looked up): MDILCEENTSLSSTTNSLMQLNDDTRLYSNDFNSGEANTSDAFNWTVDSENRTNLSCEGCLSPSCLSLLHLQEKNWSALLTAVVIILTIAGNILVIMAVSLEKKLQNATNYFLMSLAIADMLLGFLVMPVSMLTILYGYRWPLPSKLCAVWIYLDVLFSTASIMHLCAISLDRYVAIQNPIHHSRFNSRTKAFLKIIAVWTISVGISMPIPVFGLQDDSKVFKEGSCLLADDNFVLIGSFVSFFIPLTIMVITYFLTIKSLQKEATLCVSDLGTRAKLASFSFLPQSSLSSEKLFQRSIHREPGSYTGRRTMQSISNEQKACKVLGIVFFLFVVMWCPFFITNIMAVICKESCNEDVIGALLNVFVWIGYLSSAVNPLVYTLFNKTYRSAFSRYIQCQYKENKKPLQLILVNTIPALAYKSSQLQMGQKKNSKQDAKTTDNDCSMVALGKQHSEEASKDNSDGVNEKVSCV

SMILES | Potency
CCCCCCOC(=O)CCCCC | inactive
O=S1(=O)CC(Cl)(Cl)C(Cl)(Cl)C1 | inactive
CS(=O)(=O)c1ccc(-c2cn3ccccc3n2)cc1 | inactive
Cc1c(C2(c3cc(Br)c(O)c(Br)c3C)OS(=O)(=O)c3ccccc32)cc(Br)c(O)c1Br | inactive
CC(Cl)C(Cl)Cl (stereo not drawn) | inactive
COc1c(N2C[C@@H]3CCCN[C@@H]3C2)c(F)cc2c(=O)c(C(=O)O)cn(C3CC3)c12 | inactive
CCOC(=O)c1ccccc1 | inactive
CCC1CO1 (stereo not drawn) | inactive
